# Source: PubChem (National Center for Advancing Translational Sciences (NCATS))
# TRPML1 inh = blocks the human TRPML1 channel | Q9GZU1 | TRPML1-inducible cells, Ca2+ dye fluorescence, FDSS; active compounds read low; inhibition of EC80 agonist-evoked calcium signal | activity change, negative = inhibition, % (concentration not given with the values) | 390,000 tested, 0.02% active | AID 624415; in the data active = activity change below about -50%; inconclusive = between about -30% and that limit;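 also: stimulus is agonist 54-4 at its EC80 concentration; % is scaled to controls: 0 for no effect and ±100 for the full control effect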
#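 Tet-induced TRPML1-DL cells loaded with Ca8 no-wash calcium dye were read kinetically on FDSS. Compound addition was followed by EC80 agonist 54-4 (4 uM final); inhibition was read over 110 s.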
# GLP-1R inv ag = inverse agonists of human GLP-1 receptor; HEK293 GLP-1R CRE-luciferase, luminescence, 24 h; GLP-1R form is constitutively active; Potency, µM (doses to about 38.3 µM), inactives show top-dose activity change, negative = inhibition, hits mostly inhibitors; 410,000 tested, 1.6% active; AID 624417; also: potency is read from the fitted curve at half-maximal effect; % is scaled to controls: 0 for no effect and ±100 for the full control effect; nearly all actives have a fitted effect of over 55% in size
# Target sequence (P43220 whole entry, looked up): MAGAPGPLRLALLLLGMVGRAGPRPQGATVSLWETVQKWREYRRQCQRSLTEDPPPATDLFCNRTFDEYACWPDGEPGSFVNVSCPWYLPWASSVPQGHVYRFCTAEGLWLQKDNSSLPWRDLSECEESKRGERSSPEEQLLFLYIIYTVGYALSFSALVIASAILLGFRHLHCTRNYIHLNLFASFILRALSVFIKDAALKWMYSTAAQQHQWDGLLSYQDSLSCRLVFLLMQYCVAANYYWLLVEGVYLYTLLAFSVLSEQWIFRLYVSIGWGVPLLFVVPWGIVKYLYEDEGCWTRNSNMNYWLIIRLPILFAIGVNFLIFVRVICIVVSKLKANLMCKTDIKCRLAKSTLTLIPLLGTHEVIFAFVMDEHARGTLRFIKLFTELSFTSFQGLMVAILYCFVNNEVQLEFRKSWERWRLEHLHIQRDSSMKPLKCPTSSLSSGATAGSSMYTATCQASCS
#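 Inverse agonists were sought by their lowering of basal cAMP reporter luciferase output in HEK293 cells stably carrying constitutively active human GLP-1R, after 24 h compound treatment.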
# GLP1R cytotox = cytotoxicity counter-screen for GLP-1 receptor inverse agonists; AID 624418; HEK293 cAMP-luciferase reporter cells, luminescence, 24 h; Potency, µM (top dose mostly 38.3 µM), without a hit: top-dose activity change, negative = inhibition, actives largely listed as inhibitors; 410,000 tested, 0.13% active;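 also: loss of luciferase light is scored as toxicity; potency is read from the fitted curve at half-maximal effect; % is scaled to controls: 0 for no effect and ±100 for the full control effect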
#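 Quantitative HTS format, 1536 wells, 200 cells/uL seeded. Compounds: 23 nL, 24 h, 37 °C. Detection: luciferase reagent, luminescence at 12 min RT; decreased signal taken as cytotoxic.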
# TRPML1 agonist = human mucolipin-1 channel agonism; AID 624414; TRPML1-expressing cells, Ca2+ dye fluorescence, FDSS; 410,000 tested, 0.12% active; activation, % (concentration not given with the values); Q9GZU1; in the data active = activation above about 50%; inconclusive = mostly about 30% to 49%; also: 0% is about no effect
#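 Kinetic FDSS Ca2+ read in Tet-induced TRPML1-DL cells (ABD Ca8 dye plus quencher, 45-90 min RT loading): baseline, then compound, then 110 s agonist window; EC80 agonist 54-4 at 4uM final added afterwards for a 110 s antagonist window.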
# GLP1R ag = GLP-1 receptor (human) agonism | AID 624172 | 380,000 tested, 0.007% active | HEK293 GLP-1R CRE-luciferase, luminescence, 4-6 h; cells express a hypersensitive GLP-1R form | Potency, µM (doses to about 45.6 µM), inactives show at the top dose activation, hits mostly activators; also: potency is read from the fitted curve at half-maximal effect; % of control where 0% means no effect
# * marks the source's active call; other numbers are inactive results; ? = inconclusive; . = no result given. Most compounds without a hit are left out; they make up all but 1.8% or so of the library. Unless noted, calls follow the shape of the dose curve; as a rule, active = well fitted curve in the direction sought with a large enough effect; inconclusive = small, poorly fitted or top-dose-only effect, or another doubt; inactive = no such curve, though single readings can be large; an effect the other way counts as inactive or inconclusive.
SMILES,TRPML1 inh,GLP-1R inv ag,GLP1R cytotox,TRPML1 agonist,GLP1R ag
Cc1ccc(Cn2ncc3c(N4CCN(c5ccccc5C)CC4)ncnc32)cc1,-18,3.5µM*,0%,1,-7%
O=C1OCCN1C(=O)[C@H]1[C@H](c2ccc([N+](=O)[O-])cc2)C(c2ccc(F)cc2)=NN1c1ccc(Br)cc1,17,10µM*,-15%,0,-2%
OCCN1CCN(c2ncnc3c2c(-c2ccccc2)cn3-c2ccc(Br)cc2)CC1,15,10µM*,?,1,14%
CC(=O)N=c1scc(-c2ccccc2)n1-c1cccc(O)c1,-7,11µM*,2%,-1,7%
CCOC(=O)c1ccc(N2C(=O)c3[nH]nc(-c4ccc(C)cc4)c3C2c2cccs2)cc1 (configuration not stated),-18,8.9µM*,?,0,-5%
N=C1/C(=C\c2coc3ccc(O)cc3c2=O)C(=O)N=C2SC=CN12,-18,-5%,-7%,?,0%
CCc1ccccc1Nc1nn2c(=O)c3ccc(C(=O)NCCc4ccccc4)cc3nc2s1,31,-3%,7%,1,3%
O=C(C[n+]1ccc(-c2cc(C(=O)Nc3cccc(C(F)(F)F)c3)c3ccccc3n2)cc1)c1cccc([N+](=O)[O-])c1,2,11µM*,?,0,-1%
CC(C)(C)c1ccc(OCCNC(=S)Nc2ccccc2)cc1,6,10µM*,5.6µM*,4,9%
CN(Cc1ccccc1)C(=O)CSc1nnc(-c2cccc(Cl)c2)o1,6,10µM*,5%,3,.
NNC(=O)Nc1cccc(C(F)(F)F)c1,6,10%,1%,0,0%
C=CC[C@H]1CC(C)=C[C@H](CC=C)N1C(=O)c1cc(COc2ccccc2SC)on1,24,8.9µM*,14%,1,13%
COCCCNC(=S)N1CCN(C(c2ccccc2)c2ccccc2)CC1,-1,10µM*,13%,3,4%
Cc1c(C(=O)N2CCOCC2)[nH]c2c1C(=O)CC(c1ccccc1Cl)C2 (configuration not stated),-10,?,5.6µM*,1,0%
O=C(Cn1nc(C(F)(F)F)c2c1CCCC2)Nc1ccc(F)c(Cl)c1,11,?,-27%,2,-14%
Cc1ccc(C2CN=NC23CCc2ccccc2C3=O)cc1 (configuration not stated),-11,-2%,-14%,-1,-7%
CCCCCC[n+]1c(-c2ccc(Cl)cc2Cl)csc1Nc1ccccc1,-1,10µM*,4%,1,-2%
Oc1c(CN2CCCCC2)cc(COCc2ccccc2)c2cccnc12,3,?,-18%,4,12%
Cc1sc2ccccc2[n+]1CCC[n+]1c(C)sc2ccccc21,.,.,.,0,.
COc1ccc(CNC(=S)NC(C)CCc2ccccc2)cc1 (configuration not stated),-6,10µM*,?,1,-1%
CC1CCN(S(=O)(=O)c2ccc3c(ccc(=O)n3CC(=O)Nc3ccc(C(C)C)cc3)c2)CC1,6,15%,-11%,1,-4%
CCOc1ccc(-c2nnc(-c3ccc(OC)cc3)o2)cc1,1,14%,-12%,-1,-14%
CCC(c1nnnn1CCc1ccccc1)N(Cc1ccco1)Cc1cc2c(C)ccc(C)c2[nH]c1=O (configuration not stated),9,11µM*,-25%,0,1%
CCn1c2ccc(C)cc2c2nnc(SCCN3CCCCC3)nc21,4,?,-1%,-1,19%
CC1=CC(C)(C)n2c(O)c(N=NC(N)=S)c3cc(C)cc1c32,-7,2µM*,2.8µM*,4,5%
SMILES,TRPML1 inh,GLP-1R inv ag,GLP1R cytotox,TRPML1 agonist,GLP1R ag
Cc1ccccc1C(=O)NC1CC(C)(C)NC(C)(C)C1,0,0%,2%,-1,-7%
COC(=O)c1ccc2c(c1)N(CC(=O)Nc1cccc(C(F)(F)F)c1)C(=O)c1ccccc1S2,16,0%,3%,5,0%
COc1cc2c(cc1OC)C(COc1ccc3c(C)cc(=O)oc3c1)N(C(=O)c1ccccc1F)CC2 (configuration not stated),38,7%,5%,-1,.
CCOC(=O)c1cc(-c2ccc(F)cc2)n(CCC(=O)NCc2ccc(C)cc2)c1C,19,10µM*,-6%,2,.
COc1ccc(C)cc1-n1nnc(C(=O)Nc2cccc(SC)c2)c1C,10,?,7%,-1,.
Cc1ccn2c(c1)nc(=S)n2C(=O)c1ccccc1,14,2.5µM*,-19%,0,-12%
CCOC(=O)COc1cc(C)c(Cl)cc1C(=O)c1ccn2nc(-c3ccc(OC)cc3)cc2n1,-14,8%,4%,0,0%
N=C1/C(=C/c2coc3ccccc3c2=O)C(=O)N=C2SC(c3ccco3)=NN12,-16,0%,-18%,81*,2%
Cc1ccc(OCC(=O)Nc2nonc2-c2ccc(C)c(C)c2)cc1C,62,-7%,3%,2,.
COc1cc(/C=C2\CC/C(=C\c3ccc(OCCO)c(OC)c3)C2=O)ccc1OCCO,-28,40%,?,107*,?
Cc1ccccc1CN1CCN(S(=O)(=O)c2ccc(Cl)s2)CC1,14,10µM*,-10%,2,1%
CCCOc1ccc(NC(=O)CC2C(=O)N(c3cccc(OC)c3)C(=O)N2CCc2ccncc2)cc1 (configuration not stated),-8,-3%,0%,-1,.
Fc1ccc(-n2cc(-c3ccccc3)c3c(N4CCOCC4)ncnc32)cc1,-12,?,-3%,0,7%
CCN(CC)CCN(Cc1cc2cc(C)c(C)cc2[nH]c1=O)C(=S)NCc1ccco1,4,10µM*,?,0,13%
COc1ccc(CNC(=O)c2ccc(Cl)c(S(=O)(=O)N3CCCCCC3)c2)cc1,30,10µM*,0%,-1,6%
Cc1cc(Nc2ccc(Cl)cc2)n(-c2ccccc2)n1,41,2.8µM*,-4%,2,1%
CCn1cc2c(n1)-c1c(oc(C(=O)Nc3cccc(C)c3C)c1C)CC2,10,12%,-7%,6,.
O=C(CC(=O)Nc1ccccc1F)Nc1ccccc1F,22,14%,-1%,2,16%
COc1ccccc1C1Nc2c(sc3nc(C)cc(C)c23)C(=O)N1c1ccccc1 (configuration not stated),35,5%,35%,0,.
O=C(Nc1cccc(Cl)c1)Nc1nccs1,-8,0%,?,0,3%
COCc1ccc(C(=O)NC2CCCc3c2cnn3-c2cc(C)cc(C)c2)s1 (configuration not stated),19,7.1µM*,-18%,2,6%
